Screens as filed in PubChem.
Compounds with a hit are over-represented: about 19% of the library has one in this group of screens.
HT1080NT lethal = kills 2HG-producing HT-1080-NT fibrosarcoma cells. 360,000 tested, 1.6% active. AID 686970. Potency, µM (top dose mostly 46.1 µM), hits mostly cytotoxic. HT-1080-NT fibrosarcoma viability, CellTiter-Glo ATP luminescence, 48 h;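 further: NT is the 2HG producing partner of a matched IDH1 knockdown line; nearly all actives have a fitted effect of over 55% in size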
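Fibrosarcoma NT cells, 750 per well in 5% FBS RPMI, were exposed to compound for 48 hours. Viability: CellTiter-Glo luminescence.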
TDP1 cell noCPT = qHTS for Inhibitors of human tyrosyl-DNA phosphodiesterase 1 (TDP1): qHTS in cells in absence of CPT | DT40 Tdp1-/- hTDP1 cells, no CPT, ATP luminescence, 48 h | Potency, µM (doses to about 46.2 µM), hits mostly inhibitors | 420,000 tested, 15% active; further: nearly all actives have a fitted effect of over 55% in size
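Luminescent ATP content (CellTiter-Glo) served as the growth readout. Knockout chicken DT40 cells expressing human TDP1 were exposed to compounds without camptothecin for a minimum 48 hr at 37 °C.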
IL-1B inflam inh = inhibitors of inflammasome signaling (IL-1 beta secretion); THP-1 LPS/ATP IL-1B secretion, AlphaLISA, 16 h; stronger effect = lower value; activity change, % at 57.5 µM; 360,000 tested, 4.7% active; AID 743279; in the data active means activity change below about -50%; inconclusive means mostly about -30% to -49%
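THP-1 cells pretreated 1 hr with compounds (up to 57.5 uM final), then stimulated with LPS (250 ng/mL final) plus ATP (1.25 mM final); secreted IL-1B measured by AlphaLISA after 16 hr, decreased signal indicating inhibition.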
DT40 TDP1 CPT = DT40-hTDP1 cell growth loss with CPT. 420,000 tested, 12% active. AID 686979. Potency, µM (titrated, usually from 46.2 µM), most hits filed as inhibitors. chicken DT40 Tdp1-/-;hTDP1 cells + 20 nM CPT, ATP luminescence, 48 h; further: nearly all actives have a fitted effect of over 55% in size
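Chicken DT40 Tdp1-/- cells stably complemented with human TDP1 were seeded at 400 cells/well in medium containing 20 nM camptothecin, exposed to pin-transferred compounds, and grown at 37 °C for at least 48 hr. Viability was read as ATP luminescence.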
HT1080 IDH1KD tx = toxicity to HT-1080 IDH1 knockdown cells (counter line). HT-1080 IDH1 knockdown viability, ATP luminescence, 48 h. Potency, µM (series often up to 46.1 µM), most hits filed as cytotoxic. 360,000 tested, 2% active. AID 686971
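Knockdown cells (IDH1KD HT-1080) received compounds 2 h after plating at 750 cells/well and were kept 48 h at 37 °C in 5% FBS RPMI. A CellTiter-Glo luminescence read gave % activity for curve fitting.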
Of the large screens only hits and unclear results are named; the others gave an inactive call; ! = not active in a repeat. Unless noted, the call rests on the fitted dose curve; in most records, active means well fitted curve in the direction sought with a large enough effect; inconclusive means small, poorly fitted or top-dose-only effect, or another doubt; inactive means no such curve, though single readings can be large; an effect the other way counts as inactive or inconclusive.

COc1ccccc1CN(C(=O)Cc1cccs1)C(C(=O)NC1CCCC1)c1ccncc1 (stereo unspecified)	TDP1 cell noCPT inconclusive, DT40 TDP1 CPT inconclusive (no result: HT1080NT lethal, HT1080 IDH1KD tx)
CC(=O)c1cccc(NC(=O)C2CCN(S(=O)(=O)c3ccc4[nH]c(=O)ccc4c3)CC2)c1	none (no result: HT1080NT lethal, IL-1B inflam inh, HT1080 IDH1KD tx)
CCCc1cc(=O)[nH]c2nnc(SCC(=O)Nc3cc(C)on3)n12	TDP1 cell noCPT inconclusive
CCCN1CCc2c(sc(NC(=O)Cc3ccc(F)cc3)c2C(N)=O)C1	IL-1B inflam inh inconclusive
COC(=O)C(C(=O)OC)C(c1ccccc1)C(C(=O)c1ccccc1)[N+](=O)[O-] (stereo unspecified)	none
CCCCCCc1ccc(OC(=O)c2ccncc2)cc1	none
CCCC1CCc2c(sc(NC(=O)OCC)c2C#N)C1 (stereo unspecified)	HT1080NT lethal inconclusive, TDP1 cell noCPT 23.1µM, IL-1B inflam inh inconclusive, DT40 TDP1 CPT 14.6µM, HT1080 IDH1KD tx 18.4µM
Cc1ccc(-c2cc3nc(-c4ccccc4)cc(NCCCO)n3n2)cc1	HT1080NT lethal inconclusive, TDP1 cell noCPT inconclusive, DT40 TDP1 CPT inconclusive, HT1080 IDH1KD tx inconclusive
CC(C)(C)C(=O)Nc1nnc([C@H]2C[C@H](O)[C@@H](CO)O2)s1	none
O=C(CC1N=C2c3ccccc3N=C(SCc3ccc(Cl)cc3)N2C1=O)NCc1ccco1 (stereo unspecified)	TDP1 cell noCPT inconclusive, DT40 TDP1 CPT inconclusive
O=Cc1ccc(Oc2cnccn2)cc1	none
Cc1cc(NC(=O)COc2coc(CN3CCN(c4ccc(F)cc4)CC3)cc2=O)no1	none
COc1ccc(-c2nsc(C(=O)N(c3ccc(F)cc3)C(C(=O)NC3CCCC3)c3ccc(OC)cc3)c2N)cc1 (stereo unspecified)	HT1080NT lethal inconclusive, TDP1 cell noCPT 16µM, DT40 TDP1 CPT 16µM
COCCNC(=O)C1(C)CCCN(Cc2csc3ccccc23)C1 (stereo unspecified)	TDP1 cell noCPT inconclusive, DT40 TDP1 CPT inconclusive
CCOc1ccc(C(=O)Nc2ccc(-c3nc4cc(CC)ccc4o3)cc2)cc1	TDP1 cell noCPT inconclusive, DT40 TDP1 CPT 3.7µM (no result: HT1080NT lethal, IL-1B inflam inh, HT1080 IDH1KD tx)
COc1ccccc1C(=O)NC(=O)COC(=O)CN1C(=O)NC(C)(C)C1=O	none
CN(C)c1ccc(/C=N/NC(=O)c2ccc(NC(=O)c3ccccc3)cc2)cc1	TDP1 cell noCPT inconclusive
C=CCOc1cccc(C(=O)N2CCCC(CCC(=O)NCc3ccccc3F)C2)c1 (stereo unspecified)	TDP1 cell noCPT inconclusive, DT40 TDP1 CPT inconclusive
CCOc1ccc(C2=Nc3ccc(Br)cc3C(c3ccc(N4CCOCC4)cc3)=NN2)cc1	TDP1 cell noCPT 14.6µM, DT40 TDP1 CPT inconclusive
CCCOC(=O)C1=C(C)NC2=C(C(=O)CCC2)C1c1cccs1 (stereo unspecified)	none
O=C(COC(=O)COc1ccc(Cl)cc1Br)NC1CCCC1	none
O=C(c1ccco1)N1CCN(C(=O)c2cn(-c3ccccc3)nc2-c2ccc(F)cc2)CC1	TDP1 cell noCPT inconclusive, DT40 TDP1 CPT inconclusive
Cc1ccc2c(c1)COc1c3ccc(C(=O)N[C@@H](CO)C(C)C)cc3nn1-2	TDP1 cell noCPT 18µM, DT40 TDP1 CPT 23µM
CN(Cc1ccccc1)c1ccc(C(CC(N)=O)NC(=O)Cc2ccc(Br)cc2)cc1[N+](=O)[O-] (stereo unspecified)	TDP1 cell noCPT inconclusive, DT40 TDP1 CPT inconclusive
COc1ccc([C@H]2CC(=O)C=C(c3cc(C=O)ccc3OC)C2)cc1	HT1080NT lethal inconclusive, TDP1 cell noCPT 5.8µM, DT40 TDP1 CPT 4.6µM, HT1080 IDH1KD tx 15µM
COc1ccccc1N1CCN(S(=O)(=O)CCNC(=O)c2cc(=O)c3ccccc3o2)CC1	TDP1 cell noCPT 25.9µM, DT40 TDP1 CPT inconclusive
CCCCOc1cccc(C(=O)Nc2cccc3ccc(C)nc23)c1	TDP1 cell noCPT 23.1µM, DT40 TDP1 CPT inconclusive (no result: HT1080NT lethal, IL-1B inflam inh, HT1080 IDH1KD tx)
O=C(NC1CCCCC1)C(c1ccncc1)N(C(=O)c1csnn1)c1cccc(F)c1 (stereo unspecified)	none
CC1(C)OC(c2ccccc2)=C/C(=C\C=N\NC(=O)c2ccncc2)O1	HT1080NT lethal inconclusive, TDP1 cell noCPT inconclusive, DT40 TDP1 CPT inconclusive, HT1080 IDH1KD tx inconclusive
Cc1cc(=O)c2cc(Br)ccc2[nH]1	TDP1 cell noCPT 6.5µM, DT40 TDP1 CPT 6.5µM
Cc1ccc(S(=O)(=O)N2CCN(c3nc(-c4cccnc4)nc4ccccc34)CC2)cc1	TDP1 cell noCPT 11µM, DT40 TDP1 CPT 13µM (no result: IL-1B inflam inh)
CC(=O)c1cccc(-c2ccnc3c2CC(C(=O)Nc2cccnc2)O3)c1 (stereo unspecified)	none
CCOc1cccc(NC(=O)c2cccc(F)c2)c1	none
S=C1NC2(CCCCC2)NN1c1ccccc1	HT1080NT lethal inconclusive, TDP1 cell noCPT inconclusive, HT1080 IDH1KD tx inconclusive
CN(Cc1ccccc1)C1=CC(=[N+]2CCCCC2)CC(C)(C)C1	HT1080NT lethal inconclusive, TDP1 cell noCPT 0.01µM, IL-1B inflam inh -70, DT40 TDP1 CPT 0.15µM, HT1080 IDH1KD tx inconclusive
CCN(C(=O)CSc1nnc(-c2ccc(OC)cc2)n1C(C)C)C1CCS(=O)(=O)C1 (stereo unspecified)	none
CCc1nc2ccc(C(=O)N(CC)CCN(C)C)cn2c1N(C)Cc1nccs1	none
Brc1ccc2oc3c(N4CCOCC4)ncnc3c2c1	TDP1 cell noCPT 11.6µM, DT40 TDP1 CPT inconclusive
Cc1ccc(NC(=O)N(Cc2c[nH]c3ccccc23)C2CCCCCC2)cc1C	TDP1 cell noCPT 8.2µM, DT40 TDP1 CPT 7.3µM (no result: HT1080NT lethal, IL-1B inflam inh, HT1080 IDH1KD tx)
COc1ccc(C(=O)NNC(=S)NC(=O)c2cc(-c3ccccc3)nc3ccccc23)cc1	HT1080NT lethal inconclusive, TDP1 cell noCPT 16.4µM, DT40 TDP1 CPT inconclusive, HT1080 IDH1KD tx inconclusive
Cc1ccc(C(=O)Nc2cccc(O)c2)cc1S(=O)(=O)N1CCCCCC1	TDP1 cell noCPT 1.2µM, IL-1B inflam inh -57, DT40 TDP1 CPT 29µM
COC(=O)c1ccc(C(C(=O)NC2CCCCC2)N(C(=O)Cc2cccs2)C2CC2)cc1 (stereo unspecified)	TDP1 cell noCPT 10.3µM, DT40 TDP1 CPT 8.2µM
O=c1[nH]c2ccc(S(=O)(=O)Nc3ccc(Cl)cc3)cc2o1	HT1080 IDH1KD tx inconclusive
CCNS(=O)(=O)c1cccc(C(=O)c2c(C)cc3ccccn23)c1	TDP1 cell noCPT 15µM, DT40 TDP1 CPT inconclusive
CC(C)c1nc2ccccc2c2nnc(SCC(=O)NCc3ccco3)n12	TDP1 cell noCPT inconclusive, DT40 TDP1 CPT 16.4µM
Cc1nc2cc(C(=O)N3c4ccccc4CC3C)ccc2s1 (stereo unspecified)	HT1080NT lethal 12µM, TDP1 cell noCPT 16µM, DT40 TDP1 CPT inconclusive, HT1080 IDH1KD tx 13µM
COc1cc(-c2nn3c(C4CCCCC4)nnc3s2)cc(OC)c1OC	TDP1 cell noCPT 20.6µM, IL-1B inflam inh -50.8, DT40 TDP1 CPT inconclusive
CCOC(=O)C1=C(COC(=O)Cc2ccccc2)NC(=O)NC1C (stereo unspecified)	none
Cc1ccc2nc(CC(O)(c3ccccc3)c3ccccc3)ccc2c1	TDP1 cell noCPT 21µM, DT40 TDP1 CPT inconclusive
CCCCn1cc2c(c1-c1ccc(Cl)cc1)c(=O)n(C)c(=O)n2C	TDP1 cell noCPT 15µM, DT40 TDP1 CPT inconclusive (no result: HT1080NT lethal, IL-1B inflam inh, HT1080 IDH1KD tx)
